Assay results published in PubChem BioAssay AID626 (Vanderbilt High Throughput Screening Facility, 2007).
Out of some 64,000 compounds screened, about 1,900 (3%) were called active.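 The calls were made as follows: active = fluorescence rise, raw or as B-score row- and column-corrected plate score, outside the 99.7% band of its plate's samples, either direction; inactive = the rest.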 Only a selection was taken, and actives are over-represented in it overall.

The compounds below were run on Muscarinic acetylcholine receptor M1 (assay: direct activation of M1 receptor calcium signal – CHO-M1 cells, Fluo-4 calcium, agonist mode, primary screen (AID 626)). Conditions: Fluo-4 calcium fluorescence, at 10 µM, hits give high values.
`O=C(COc1cccc(-n2cnnn2)c1)NCCC1=CCCCC1` was tested, and the B-score was -0.532 (inactive).
With `c1n[nH]c(NCc2ccc3c(c2)OCO3)n1` the B-score was 2.68 (active).
`O=C(c1ccco1)N1CCN(C(=O)C2CC(c3ccc(Cl)c(Cl)c3)=NO2)CC1` (configuration not stated) was tested, and the B-score was -0.464 (inactive).
With `CCOC(=O)c1sc(NC(=O)CSc2ncccn2)c(C#N)c1C` the B-score was 0.288 (inactive).
In the case of `O=C(c1cccs1)N1CCN(Cc2ccc3c(c2)OCO3)CC1`, the B-score is reported as 0.609 (inactive).
`O=C1c2ccccc2C(=O)N1CCc1nn[nH]n1` was tested, and the B-score was 0.641 (inactive).
`O=C(NCCN1C(=O)C2C3C=CC(C3)C2C1=O)Nc1ccccn1` (configuration not stated) was tested, and the B-score was 0.114 (inactive).
In the case of `COc1ccc(NC(C)=O)cc1NC(=O)CN1CCN(C2c3ccccc3-c3ccccc32)CC1`, the B-score is reported as 0.8 (inactive).
With `O=C(C1CCC1)N1CCc2cc(S(=O)(=O)NCc3cccnc3)ccc21` the B-score was -2.04 (inactive).
In the case of `CCN1C(=O)CS/C1=N\c1nccs1`, the B-score is reported as 0.514 (inactive).
With `CCC(=O)N1c2ccc(S(=O)(=O)CCC(=O)N3CCN(c4ccccc4)CC3)cc2CC1C` (configuration not stated) the B-score was -2.01 (inactive).
For `COc1ccc(C(=O)OCC(=O)c2ccc(C)c(S(=O)(=O)N3CCOCC3)c2)cc1OC`, the B-score was 11.4 (active).
In the case of `O=C(NCc1ccco1)c1cnn2c(C(F)(F)F)cc(-c3ccco3)nc12`, the B-score is reported as 0.0458 (inactive).
For `CN1CCN(CC(=O)Nc2sc3c(c2C#N)CCC(C(C)(C)C)C3)CC1` (configuration not stated), the B-score was -0.211 (inactive).
With `COc1ccccc1NC1=NC(c2ccc(Cl)cc2)N=C(N)N1` (configuration not stated) the B-score was 2.75 (active).
In the case of `Cc1cc(C)nc(SCc2nnc(SCC(=O)Nc3ncc(C)s3)n2Cc2ccco2)n1`, the B-score is reported as 0.0432 (inactive).
`O=C(O)CCC(=O)NCc1ccc2[nH]c3c(c2c1)CCCC3` was tested, and the B-score was 1.3 (inactive).
For `COC(=O)c1cn(CC(=O)NCc2cccs2)c2ccccc12`, the B-score was -0.913 (inactive).
For `CN1CCC2(CC1)NC(=O)NC2=O`, the B-score was -0.874 (inactive).
With `COc1ccc(Nc2oc(-c3ccccc3Cl)nc2C#N)cc1` the B-score was 37.2 (active).
In the case of `CCOC(=O)C1CCCN(C(=O)Cn2ncc3c(=O)oc4ccc(C)cc4c32)C1` (configuration not stated), the B-score is reported as -0.657 (inactive).
In the case of `CCCC(=O)Nc1ccccc1N1CCN(C(=O)c2ccccc2)CC1`, the B-score is reported as 0.545 (inactive).
In the case of `COc1ccc(-c2nnco2)cc1OC`, the B-score is reported as 0.77 (inactive).
For `NC(=S)c1ccc(C(N)=S)o1`, the B-score was 2.43 (inactive).
For `Cc1noc(C)c1C(=O)OCC(=O)/C=C1\N(C)c2ccccc2C1(C)C`, the B-score was -1.21 (inactive).
In the case of `CCn1c(NCCc2ccc(OC)c(OC)c2)nc2c1c(=O)n(C)c(=O)n2C`, the B-score is reported as 3.33 (active).
For `Cc1cccc2cc(CN(Cc3cccs3)C(c3nnnn3C3CCCC3)C(C)C)c(=O)[nH]c12` (configuration not stated), the B-score was -0.692 (inactive).
With `O=C(NCc1cn2ccsc2n1)Nc1cccc(Cl)c1` the B-score was -0.0716 (inactive).
In the case of `O=C1CC(c2ccccc2)CC(O)=C1C=NCCN1CCOCC1` (configuration not stated), the B-score is reported as -1.61 (inactive).
With `Cc1cccc(CC(=O)Nc2c3c(nn2-c2cccc(Cl)c2)CS(=O)C3)c1` (configuration not stated) the B-score was -1.33 (inactive).
`O=C(CC1NCCNC1=O)Nc1ccc(Oc2ccccc2)cc1` (configuration not stated) was tested, and the B-score was 1.02 (inactive).
For `CCOc1cccc(=O)c2c(C)n(CC3CCCO3)c(C)c12` (configuration not stated), the B-score was -0.504 (inactive).
`COc1ccc(NS(=O)(=O)c2ccc(NC(C)=O)cc2)cc1OC` was tested, and the B-score was 0.127 (inactive).
For `Cn1c(C(=O)NCCc2ccsc2)cc2c(=O)n(C)c3ccccc3c21`, the B-score was 3.97 (active).
`N/C(=N\c1nc2ccccc2o1)NC(=O)C(Cc1ccccc1)N1C(=O)c2ccccc2C1=O` (configuration not stated) was tested, and the B-score was 2.31 (inactive).
For `CCn1c(Cc2ccccc2)nnc1SCc1nc2ccccc2c(=O)[nH]1`, the B-score was 0.17 (inactive).
`C=C1c2cc(CC)ccc2NC(=O)N1c1ccc(C)cc1` was tested, and the B-score was -1.17 (inactive).
With `O=C(CN1CCOCC1)Nc1ccc(NC(=O)CN2CCOCC2)c(Cl)c1` the B-score was -0.0117 (inactive).
In the case of `CC(=O)NC1CC2CCCC(C1)N2CC(=O)Nc1ccccc1` (configuration not stated), the B-score is reported as -1.24 (inactive).
With `O=C(OCC(=O)c1cccs1)C1=COCCO1` the B-score was -0.115 (inactive).
For `O=C(NCCc1ccc2c(c1)OCCO2)c1cc2ccccc2o1`, the B-score was 5.92 (active).
With `Cc1cc(OCCN2CCCC2)ccc1C(C)C` the B-score was -1.57 (inactive).
In the case of `COc1c(F)c(F)c(-c2csc(N)n2)c(F)c1F`, the B-score is reported as -0.0216 (inactive).
For `CCCS(=O)(=O)N1CCC(C(=O)NCCc2ccc(OC)c(OC)c2)CC1`, the B-score was -0.16 (inactive).
`COc1ccc(OC)c(S(=O)(=O)N(C)CC(=O)N2CCN(c3ccccc3)CC2)c1` was tested, and the B-score was 0.148 (inactive).
`CCCC(=O)Nc1cccc(-c2cn3ccsc3n2)c1` was tested, and the B-score was -2.92 (active).
For `N#CCCN1CCN(S(=O)(=O)c2ccc(S(=O)(=O)N3CCCC3)cc2)CC1`, the B-score was 0.0676 (inactive).
For `CCOc1ccc2cc(C#N)c(SCC(=O)OC)nc2c1`, the B-score was -0.798 (inactive).
For `O=C1CCCN1CCCNc1ncnc2c1[nH]c1ccccc12`, the B-score was -0.55 (inactive).
With `CCCN1CC=C2C(C#N)=C(N)C(C#N)(C#N)C(c3cc(OC)ccc3OC)C2C1` (configuration not stated) the B-score was 47 (active).
`Nc1ccc(SCCN2C(=O)c3ccccc3C2=O)cc1` was tested, and the B-score was 13.8 (active).
With `CC(C)(C)n1nnnc1C(c1cccs1)N(Cc1cccnc1)CC1CCCO1` (configuration not stated) the B-score was 0.0241 (inactive).
`CC(=O)c1ccc(N2C(=NC(=O)C(C)C)SC3CS(=O)(=O)CC32)cc1` (configuration not stated) was tested, and the B-score was -0.587 (inactive).
With `CCC(=O)N(Cc1cc2cc(OC)ccc2[nH]c1=O)c1ccccc1C` the B-score was -0.55 (inactive).
For `O=C(NC1CC2CCCC(C1)N2C(=O)N1CCCCC1)C1CCCCC1` (configuration not stated), the B-score was 0.398 (inactive).
`COc1ccc(CCNc2ncnc3nc[nH]c23)cc1OC` was tested, and the B-score was -0.961 (inactive).
In the case of `COc1cccc2c(C)c(C(=O)O)[nH]c12`, the B-score is reported as -2.07 (active).
With `CCn1c(CNc2ccc(OC)cc2)nnc1SCC(=O)c1ccc(OC)cc1` the B-score was 0.245 (inactive).
`O=C(Nc1ccon1)c1cccc(Cl)c1` was tested, and the B-score was -0.792 (inactive).
In the case of `CCOc1cc(C(=S)N2CCOCC2)ccc1O`, the B-score is reported as 0.0946 (inactive).
For `CCOC(=O)c1sc(NC(=O)C(CC)Sc2nccn2C)nc1C` (configuration not stated), the B-score was 0.459 (inactive).
`CCSc1ncnc2c(C#N)c3n(c12)CCCCC3` was tested, and the B-score was -0.0416 (inactive).
In the case of `COCCn1c(CN2CCC(Cc3ccccc3)CC2)nc2c1c(=O)n(C)c(=O)n2C`, the B-score is reported as 3.45 (active).
`O=C(CSc1nnc(Cn2cnc3ccccc32)o1)c1ccccc1` was tested, and the B-score was 2.49 (active).
For `O=C(Nc1ccccc1N1CCN(c2ccccc2)CC1)c1cccc(F)c1`, the B-score was -0.048 (inactive).
`CCOC(=O)c1c(NC(=O)CSc2nnc(CN3CCOCC3)n2C)sc2c1CCCC2` was tested, and the B-score was 0.743 (inactive).
For `CS(=O)(=O)c1ccc2nc(NC(=O)C3CCCCC3)sc2c1`, the B-score was 0.229 (inactive).
`COc1cccc(-n2cc3c(c2-c2ccccc2)c(=O)n(C)c(=O)n3C)c1` was tested, and the B-score was 7.45 (active).
For `CCOC(=O)N1CCN(Cc2oc(CO)cc(=O)c2O)CC1`, the B-score was 0.262 (inactive).
In the case of `O=C1NC(Nc2nc3ccccc3s2)(C(F)(F)F)C(=O)N1C1CCCCC1` (configuration not stated), the B-score is reported as -0.752 (inactive).
`CCC(C)(C)NC(=O)C(c1cccn1C)N(Cc1ccc(C)cc1)C(=O)Cn1nnc2ccccc21` (configuration not stated) was tested, and the B-score was -0.864 (inactive).
With `CCOC(=O)CSc1nc2c(sc(=S)n2CCc2ccccc2)c(=O)n1Cc1ccco1` the B-score was 7.17 (active).
`O=C(NCc1ccccn1)c1cc2ccccc2oc1=O` was tested, and the B-score was -0.243 (inactive).
For `CN1C(=O)c2ccc(NC(=O)C3CCCCC3)cc2C1=O`, the B-score was -1.25 (inactive).
`Nc1nnc(SCCN2C(=O)c3ccccc3S2(=O)=O)s1` was tested, and the B-score was 1.12 (inactive).
In the case of `Cc1oc(CC(C)C)c(CN2CCCC2)c1C(=O)O`, the B-score is reported as 0.845 (inactive).
`COCCOC(=O)C1=C(C)NC(=O)CC1c1cc2c(cc1Br)OCO2` (configuration not stated) was tested, and the B-score was 0.114 (inactive).
For `COc1ccccc1Nc1nc(N)nc(CN(C)C2CCCCC2)n1`, the B-score was 0.169 (inactive).
`CN1CCN(S(=O)(=O)c2ccc(NC(=O)c3ccco3)cc2)CC1` was tested, and the B-score was 0.741 (inactive).
For `CCC1=C(C(=O)OC)C(c2cc(OC)ccc2OC)C(C#N)=C(N)O1` (configuration not stated), the B-score was -0.762 (inactive).
In the case of `CCOC(=O)c1c(C)[nH]c(C(=O)NCc2ccccc2OC)c1C`, the B-score is reported as 0.0421 (inactive).
For `COc1ccccc1N1CCN(C(=O)c2c(-c3c(Cl)cccc3Cl)noc2C)CC1`, the B-score was 4.97 (active).
For `CCOC(=O)CNC(=O)CN1C(=O)CCSc2ccccc21`, the B-score was -0.158 (inactive).
For `CC(=O)Nc1cccc(Oc2cc(C#N)c(C#N)cc2N2CCOCC2)c1`, the B-score was 0.0039 (inactive).
`N#CC1=C(N)Oc2c(sc3ccccc23)C1c1ccco1` (configuration not stated) was tested, and the B-score was 52 (active).
With `Cc1ccccc1CN1CCN(C(=O)c2cccc(F)c2)CC1` the B-score was -0.152 (inactive).
With `CN1C(=O)c2ccc(NC(=O)c3c(F)c(F)c(F)c(F)c3F)cc2C1=O` the B-score was 4.34 (active).
`Cc1ccc(C(=O)Nc2ccccc2C(=O)NC2CCCCC2)cc1S(=O)(=O)N1CCOCC1` was tested, and the B-score was -0.515 (inactive).
In the case of `O=S(=O)(CCc1nc2ccccc2o1)c1ccc(Cl)cc1`, the B-score is reported as 0.134 (inactive).
In the case of `CC(Nc1nc(N2CCCC2)nc2ccccc12)c1ccccc1` (configuration not stated), the B-score is reported as 0.0749 (inactive).
For `Cc1ccccc1NC(=O)CNc1ccccc1N1CCCCC1`, the B-score was 1.11 (inactive).
In the case of `CCOc1ccc(N2C(=O)CC(N(O)c3ccccc3)C2=O)cc1` (configuration not stated), the B-score is reported as 0.335 (inactive).
`Cc1ccc(-c2c3c(=O)n(C)c(=O)n(C)c3cn2-c2ccccc2O)cc1` was tested, and the B-score was 0.252 (inactive).
`CCC(C)NC(=O)C1CCC(=O)N1Cc1ccc(C)cc1` (configuration not stated) was tested, and the B-score was -0.196 (inactive).
`O=C(Nc1ccccc1)c1cccnc1Nc1ccccc1` was tested, and the B-score was 1.29 (inactive).
`CCOC(=O)N1CCC(C(N)=O)CC1` was tested, and the B-score was -0.221 (inactive).
In the case of `Cc1ccc(C(c2sc3nc(C)nn3c2O)N2CCN(c3ccccc3)CC2)cc1` (configuration not stated), the B-score is reported as -0.274 (inactive).
`COc1ccc(N(CC(=O)NC(C)(C)C)C(=O)c2ccco2)cc1` was tested, and the B-score was 3.36 (active).
For `CCOc1cc(-c2nc3cc(C)ccn3c2NCC2CCCO2)ccc1O` (configuration not stated), the B-score was 5.56 (active).
For `O=C(Nc1ccccc1C(=O)N1CCOCC1)C1CCC(=O)N1C1CCCC1` (configuration not stated), the B-score was 0.307 (inactive).
With `CCOc1ccc(NC(=O)CC2NCCNC2=O)cc1` (configuration not stated) the B-score was 0.571 (inactive).
In the case of `COCCn1c(-c2ccc(OC)c(OC)c2)nc2ccccc21`, the B-score is reported as 0.157 (inactive).
